From ChEMBL document CHEMBL3988442, “University of Dundee, Small-Polar-MMV Screening Library” (2021)

These molecules were tested against AMP-activated protein kinase, AMPK (Homo sapiens) (UniProt P54646+O43741+P54619+Q9UGJ0+Q9Y478+Q13131+Q9UGI9) (assay: AMP-dependent Kinase enzyme assay. An in vitro enzyme assay that detects ADP turnover that is directly proportional to AMPK activity. This uses naive AMPK that is activated during the assay with MK-8722). Settings: 30 µM.
Format: functional
Parameters: scale not given: direction of the effect not stated beside the values

**Q.** For CCCc1cc(=O)[nH]c(-n2nc(-c3cccs3)cc2N)n1, which Percent Effect is on record?
**A.** -6.1%

**Q.** For CCC1COCCN1C(=O)NCc1nccn1CC(C)C (centres undefined), which Percent Effect is on record?
**A.** -3.83%

**Q.** How did the Percent Effect turn out when NC1CCCc2c1cnn2-c1cc(F)cc(F)c1 (centres undefined) was run?
**A.** 10.6%

**Q.** For N#CC1COCCN1C(=O)c1cccc2cc[nH]c12 (centres undefined), which Percent Effect is on record?
**A.** 5.13%

**Q.** For CCc1ccccc1OCCN(C)C(=O)CCN1CCCO1, which Percent Effect is on record?
**A.** -7.88%

**Q.** How did the Percent Effect turn out when CCC1(CC)CC(=O)N(CC(O)c2ccc(Cl)cc2)C1=O (centres undefined) was run?
**A.** 7.86%

**Q.** With CCc1ccsc1C(=O)NC(C#N)CC (centres undefined) as the molecule, how does the Percent Effect read?
**A.** 2.87%

**Q.** With CC(C)C(C(=O)N(C)C)c1cccc(Cl)c1 (centres undefined) as the molecule, how does the Percent Effect read?
**A.** 6.38%

**Q.** With COCCC(=O)Nc1nc2c(OC)cc(F)cc2s1 as the molecule, how does the Percent Effect read?
**A.** -1.47%

**Q.** For CN1CC(c2n[nH]c(=O)n2-c2cccc(Cl)c2)CC1=O (centres undefined), which Percent Effect is on record?
**A.** -12.1%

**Q.** Which Percent Effect does the source give for CNc1nc(C(=O)N2CCn3nc(C(=O)OC)cc3C2)cs1 here?
**A.** -0.197%

**Q.** How did the Percent Effect turn out when O=C(Nc1ccc(-c2csnn2)cc1)NC(CCO)C1CC1 (centres undefined) was run?
**A.** 12.3%

**Q.** Which Percent Effect does the source give for CCN(Cc1cccc2c1OCCO2)C(=O)NC(C)(C)C here?
**A.** -7.11%

**Q.** How did the Percent Effect turn out when CCN(CCOC)C(=O)c1ccc2c(c1)nc(N1CC[C@H](O)C1)n2C was run?
**A.** 3.21%

**Q.** How did the Percent Effect turn out when CCNC(=O)c1ccnc(CC2COc3c(cccc3OC)C2)c1 (centres undefined) was run?
**A.** -3.13%

**Q.** Cc1ccccc1S(=O)(=O)N(C)[C@@H]1CC[C@@H](n2ccnc2C)[C@@H]1O was tested. Which Percent Effect did it give?
**A.** -13.8%

**Q.** For COCc1nn(Cc2ccc(Br)s2)c(=O)o1, which Percent Effect is on record?
**A.** 13.5%

**Q.** For COCC(=O)N1CCCC1(C(=O)N(C)C)c1cnccn1 (centres undefined), which Percent Effect is on record?
**A.** 6.8%

**Q.** CC(C)c1nnc(C2CCN(CC(=O)Nc3cccnc3)CC2)o1 was tested. Which Percent Effect did it give?
**A.** -5.27%

**Q.** Which Percent Effect does the source give for CCCc1ccc(CN2CCC3(CCC(=O)N(C)CC3)CC2)o1 here?
**A.** 1.5%

**Q.** CCN(CC)C(=O)CS(=O)(=O)c1cc(OC)c(OC)cc1C was tested. Which Percent Effect did it give?
**A.** 3.6%

**Q.** COC(=O)C1CCN(C(=O)Cn2ccc(-c3ccccc3)n2)CC1 was tested. Which Percent Effect did it give?
**A.** -5.77%

**Q.** Cc1cc2n(n1)CC(CNCc1cc(C)on1)CN2 (centres undefined) was tested. Which Percent Effect did it give?
**A.** -6.26%

**Q.** Which Percent Effect does the source give for O=C1CCC2(CCNCC2)CN1Cc1nnc2ccccn12 here?
**A.** 8.07%

**Q.** With CCSc1cc(C(=O)N(Cc2cnn(C)c2)C(C)C)ccn1 as the molecule, how does the Percent Effect read?
**A.** 1.44%

**Q.** How did the Percent Effect turn out when CCOC(=O)NC1CCCN(c2cncc(Br)c2)C1 (centres undefined) was run?
**A.** 15.7%

**Q.** How did the Percent Effect turn out when CCn1cnnc1CCNC(=O)c1ccc(F)c(Br)c1 was run?
**A.** -5.58%

**Q.** Cc1cc(C)c2c(NC(C)c3nncn3C3CCCC3)ncnc2n1 (centres undefined) was tested. Which Percent Effect did it give?
**A.** 4.35%

**Q.** Which Percent Effect does the source give for CSCC[C@H](NC(C)=O)C(=O)N(C)Cc1ccc(-n2cccn2)cc1 here?
**A.** -8.05%

**Q.** How did the Percent Effect turn out when CCN1CCC(CC(=O)NCCc2nc(N)cc(O)n2)CC1 was run?
**A.** 0.153%

**Q.** CCS(=O)(=O)N1CCN(C(C)c2ncc(-c3ccccc3)o2)CC1 (centres undefined) was tested. Which Percent Effect did it give?
**A.** -3.96%

**Q.** How did the Percent Effect turn out when NC(=O)c1cn[nH]c1NC(=O)c1ccc2c(c1)OCO2 was run?
**A.** 5.07%

**Q.** COC(=O)c1ncccc1N1CCCCC1 was tested. Which Percent Effect did it give?
**A.** 2.81%

**Q.** How did the Percent Effect turn out when COCCN1CC2(CCCN(Cc3cc(=O)c(OC)co3)C2)CCC1=O (centres undefined) was run?
**A.** -2.15%

**Q.** For c1ccc(C2CN(C3CC3)CC3(CCN(Cc4ncc[nH]4)CC3)C2)cc1 (centres undefined), which Percent Effect is on record?
**A.** 6.22%

**Q.** With CC(c1nc(C2CC2)no1)N1CCc2c(ncn2C)C1 (centres undefined) as the molecule, how does the Percent Effect read?
**A.** 12%

**Q.** With NC(=O)C1CCN(CCCNC(=O)Nc2nncs2)CC1 as the molecule, how does the Percent Effect read?
**A.** 1.35%

**Q.** Which Percent Effect does the source give for Cc1nnc(C(C)N2CCN(Cc3noc(C(C)(C)C)n3)CC2)o1 (centres undefined) here?
**A.** -8.02%

**Q.** With COc1ccccc1S(=O)(=O)N1CCN(C)[C@@H]2CS(=O)(=O)C[C@@H]21 as the molecule, how does the Percent Effect read?
**A.** -1.29%
